Bioassay records deposited in PubChem BioAssay by National Center for Advancing Translational Sciences (NCATS).
pS6 MEF inh: reduces mTORC1 signaling in Tsc2 and p53 null MEF cells; Tsc2-/- p53-/- MEF, phospho-rpS6 immunofluorescence/PI, 24 h; AID 493208; 44,000 tested, 0.78% active; Potency, µM (highest dose often 38.3 µM), for the others: at the highest dose activity change, negative = inhibition, usual class: inhibitors;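 note: potency is the fitted concentration of half-maximal effect; plate controls were DMSO for no effect and rapamycin for full effect; nearly all actives have a fitted effect of over 50% in size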
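Tsc2-/-, p53-/- MEFs (empty-vector stable line) in DMEM + 10% FBS were treated with compounds 24 h at 37 degree Celsius, fixed, and immunostained for phospho-rpS6 (Alexa-488) with propidium iodide counterstain. Laser-scanning cytometry gave % positive cells, normalized against 7.5 nM rapamycin and DMSO.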
PMP22 txn prim: PMP22 gene transcription modulation. AID 1508649. 43,000 tested, 2% active. Potency, µM (top dose mostly 57.5 µM), for inactives: at the top dose activity change, negative = inhibition, most hits filed as inhibitors. S16 Pmp22-F2sN Schwann cells, FLuc/NLuc coincidence luminescence, 24 h; active = clear falling dose curves in both reporters; inconclusive = both reporters move, but less clearly or upward; inactive = either reporter flat; the % is the NLuc reporter signal; note: potency is the fitted concentration of half-maximal effect; % is set by controls: 0 for no effect and ±100 for the full control effect
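Reporter cells (S16 Pmp22-F2sN, 500–1,000 per well) exposed to compounds for 24 h, 37C, 5% CO2; lysis with FLuc read after 10 min, then Stop&Glo and NLuc read after 10 min.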
S16 F2sN tox: S16 Schwann cell cytotoxicity. S16 Pmp22-F2sN Schwann cells (luciferase reporters placed in the Pmp22 gene) viability, CellTiter-Glo, 24 h. Potency, µM (series often up to 57.5 µM), for inactives: at the highest dose activity change, negative = cytotoxicity, most hits filed as cytotoxic. 43,000 tested, 0.48% active. AID 1508642; note: potency is the fitted concentration of half-maximal effect; % is set by controls: 0 for no effect and ±100 for the full control effect; nearly all actives have a fitted effect of over 65% in size
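CellTiter-Glo counter-screen, qHTS, 1536-well. Cells: S16(c9) Pmp22-F2sN, 500-1,000/well in DMEM + 10% FBS. Cpd 23 nL pin transfer, 24 h, 37C/5% CO2. Read: luminescence, CCD imager.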
p53null 32C tox: kills p53 null cells at the permissive temperature. H1299-neo p53 null cells, ATP luminescence, 24 h, 32C. Potency, µM (series often up to 46.1 µM), without a hit: top-dose activity change, negative = cytotoxicity, actives largely listed as cytotoxic. 55,000 tested, 0.62% active;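 note: potency is the fitted concentration of half-maximal effect; 0% = DMSO only and -100% = full killing by 100 µM tamoxifen; nearly all actives have a fitted effect of over 55% in size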
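We seeded p53-null H1299-neo cells, incubated them overnight at 37C, and added compounds across a range up to 46 uM. After 24 hours at 32C, ATP reagent was applied for 20 min at room temperature and luminescence recorded.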
p53null 39C tox: kills p53 null cells at the nonpermissive temperature. Potency, µM (top dose mostly 46.1 µM), for the others: top-dose activity, negative = cell killing, actives largely listed as cytotoxic. H1299 p53-null (neo) cells, 39C, ATPlite viability, 24 h. 55,000 tested, 0.97% active;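 note: potency is the fitted concentration of half-maximal effect; 0% = DMSO only and -100% = full killing by 100 µM tamoxifen; nearly all actives have a fitted effect of over 50% in size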
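Cells seeded at 600/well, 37C overnight. Compound added (up to 46 uM), plates shifted to 39C for 24 hr. ATPlite added, luminescence read after 20 min at room temperature.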
NLuc saturating: NanoLuc enzyme inhibition artifact for PMP22 screen | shares compounds with PMP22 txn prim | Secreted NLuc enzyme (filtered S16 cell medium), Nano-Glo luminescence | Potency, µM (highest dose often 57.5 µM), inactives show at the top dose activity change, negative = inhibition, usual class: inhibitors | 690 tested, 4% active | AID 1508638; note: potency is the fitted concentration of half-maximal effect; % is set by controls: 0 for no effect and ±100 for the full control effect
NLuc Km ctr: counter-screen for PMP22 expression modulators: NanoLuc inhibition at Km; shares compounds with PMP22 txn prim; secreted NLuc enzyme, coelenterazine luminescence, Km conditions; Potency, µM (series often up to 57.5 µM), inactives show at the top dose activity change, negative = inhibition, usual class: inhibitors; 690 tested, 5% active; AID 1508639; note: potency is the fitted concentration of half-maximal effect; % is set by controls: 0 for no effect and ±100 for the full control effect
FLuc counter: inhibits firefly luciferase, PMP22 counter-screen; shares compounds with PMP22 txn prim; purified P. pyralis FLuc, luminescence, 10 min; 690 tested, under 10 active; Potency, µM (titrated, usually from 57.5 µM), for inactives: top-dose activity, negative = inhibition, most hits filed as inhibitors; note: % of control where 0% means no effect
Target sequence (P08659 whole entry, looked up): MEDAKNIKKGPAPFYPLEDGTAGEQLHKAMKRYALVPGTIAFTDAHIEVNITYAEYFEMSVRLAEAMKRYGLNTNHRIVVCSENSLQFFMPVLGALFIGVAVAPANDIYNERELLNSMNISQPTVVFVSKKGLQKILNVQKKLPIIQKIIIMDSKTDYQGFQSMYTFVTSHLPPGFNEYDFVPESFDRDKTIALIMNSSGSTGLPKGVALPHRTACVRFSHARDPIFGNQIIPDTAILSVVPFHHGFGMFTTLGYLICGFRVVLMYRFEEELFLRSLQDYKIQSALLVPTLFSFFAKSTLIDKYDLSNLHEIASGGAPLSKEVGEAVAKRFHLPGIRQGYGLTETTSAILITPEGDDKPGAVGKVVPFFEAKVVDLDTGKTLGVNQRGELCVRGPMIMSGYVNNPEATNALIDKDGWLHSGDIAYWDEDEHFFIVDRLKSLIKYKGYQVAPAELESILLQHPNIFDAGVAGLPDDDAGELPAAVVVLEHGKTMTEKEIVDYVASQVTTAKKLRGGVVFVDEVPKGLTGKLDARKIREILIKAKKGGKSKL
S16 F2sN tox cnf: S16 Schwann cell cytotoxicity, confirmatory; shares compounds with PMP22 txn prim; S16 Schwann cells viability, CellTiter-Glo ATP luminescence, 24 h; Potency, µM (titrated, usually from 57.5 µM), for the others: at the highest dose activity change, negative = viability loss, most hits filed as cytotoxic; 690 tested, 7% active; AID 1508641; note: potency is the fitted concentration of half-maximal effect; % is set by controls: 0 for no effect and ±100 for the full control effect
PMP22 txn cnf: PMP22 transcription modulation, confirmatory; shares compounds with PMP22 txn prim; 690 tested, 22% active; AID 1508646; S16 Schwann cells Pmp22-F2sN, dual luciferase, 24 h; Potency, µM (top dose mostly 57.5 µM), without a hit: at the top dose activity change, negative = inhibition, usual class: inhibitors; active = clear falling dose curves in both reporters; inconclusive = both reporters move, but less clearly or upward; inactive = either reporter flat; the % is the FLuc reporter signal; note: potency is the fitted concentration of half-maximal effect
PMP22 HiBiT cnf: confirmation of modulators of rat PMP22 protein expression; shares compounds with PMP22 txn prim; S16 Schwann cells Pmp22-HiBiT, luminescence, 48 h; Potency, µM (highest dose often 27.9 µM), inactives show at the highest dose activity change, negative = inhibition, hits mostly inhibitors; 95 tested, under 10 active
Target sequence (P25094 whole entry, looked up): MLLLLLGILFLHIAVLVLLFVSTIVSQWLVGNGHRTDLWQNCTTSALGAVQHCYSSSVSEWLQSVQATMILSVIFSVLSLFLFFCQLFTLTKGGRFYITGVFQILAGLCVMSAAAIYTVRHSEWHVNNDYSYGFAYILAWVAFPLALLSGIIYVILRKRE
Starred values were filed as active, the others as inactive; ? = inconclusive; . = no result given; [ ] = dose if it differs, or a comment. Rows were chosen to be rich in hits. Some 3.2% of all compounds tested hit in one or more screens of this group. Unless noted, calls come from the whole dose curve; as a rule, active = well fitted curve in the direction sought with a large enough effect; inconclusive = small, poorly fitted or top-dose-only effect, or another doubt; inactive = no such curve, though single readings can be large; an effect the other way counts as inactive or inconclusive.

SMILES	pS6 MEF inh	PMP22 txn prim	S16 F2sN tox	p53null 32C tox	p53null 39C tox	NLuc saturating	NLuc Km ctr	FLuc counter	S16 F2sN tox cnf	PMP22 txn cnf	others
Clc1ccc(-c2nc3c4cnn(-c5ccccc5Br)c4ncn3n2)c(Cl)c1	-8.0%	4.4%	13.5%	-1.8%	1.0%	.	.	.	.	.
O=C(CCC(=O)N1CCOc2ccccc21)NCc1cccs1	-0.9%	0.2%	1.3%	4.6%	?	.	.	.	.	.
Cc1ccc(S(=O)(=O)c2nnn3c2nc(N2CCCC2)c2sccc23)cc1	-3.5%	?	3.3%	-3.5%	-7.1%	.	.	.	.	.
CC1=C(C(=O)Nc2cc(Cl)ccc2C)C(c2sccc2C)n2ncnc2N1 (stereo not given)	-0.7%	-34.6%	11.6%	0.2%	8.6%	.	.	.	.	.
O=C(Cn1cc(C(=O)c2ccco2)c2ccccc21)Nc1ccccc1Cl	?	?	-1.0%	-4.3%	-4.8%	.	.	.	.	.
O=C(COc1ccc(F)cc1)Nc1ccc2nc(SCc3ccccc3)sc2c1	-12.9%	6.96µM*	17.0%	-10.4%	-1.8%	-0.6%	-1.0%	8.5%	-5.8%	?
Cc1ccc2nc3c(c(Nc4ccc(C)c(C)c4)c2c1)CCC3	-9.8%	18.9µM*	?	23.9%	-3.1%	-13.0%	-14.9%	-5.8%	6.1%	?
Cc1cc(Br)cc2c1N(Cc1ccccc1OC(C)C)C(=O)C2=O	?	9.46µM*	?	?	?	?	?	-21.0%	?	14.5µM*
C=CCSc1nc2ccccc2n1S(=O)(=O)c1ccc(C)cc1	.	.	.	5.0%	3.0%	.	.	.	.	.
Cc1cc(NC(=O)c2ccco2)cc(-c2nc3cc(Cl)ccc3o2)c1O	11.7µM*	?	-19.4%	?	?	.	.	.	.	.
Cc1ccc(C)c(NC(=O)CSc2nc3c([nH]c4ccccc43)c(=O)n2-c2ccc(F)cc2)c1	-1.2%	?	-22.6%	-5.5%	7.0%	.	.	.	.	.
O=C(NCCCN1CCN(c2ccc(F)cc2)CC1)c1cc2c(Cl)nc3ccccc3c2s1	-2.7%	14.1µM*	16.4%	-0.4%	-24.3%	-12.8%	-11.4%	1.0%	-19.3%	?	PMP22 HiBiT cnf=10.5%
COc1cccc(NC(=O)N(Cc2c[nH]c3ccccc23)C2CCCCCC2)c1	-11.9%	20µM*	-26.3%	5.3%	?	15.3µM*	?	1.5%	14.4%	?
O=S(=O)(c1cccc(Cl)c1)c1nnn2c1nc(NC1CCCCCC1)c1sccc12	-12.4%	10µM*	-6.0%	2.2%	-1.0%	0.2%	-2.8%	8.2%	6.3%	?
Cc1cccc(NC(=O)Cn2c(/C=C/c3ccccc3)nc3ccccc32)c1	.	.	.	.	0.1%[1.84 µM]	.	.	.	.	.
CCCc1oc2ccc(NS(=O)(=O)c3ccc(OC)cc3)cc2c1C(=O)OCC	4.14µM*	13.4µM*	8.0%	5.4%	?	-14.1%	?	-0.6%	3.7%	-51.8%
CCCC(=O)Nc1sc(C)c(-c2ccc(OC)cc2)c1C#N	.	.	.	-13.7%	.	.	.	.	.	.
COc1ccc(-c2nc(C)c(CCNC(=O)C(=O)Nc3ccccc3C#N)s2)cc1OC	-10.2%	-8.7%	26.9%	4.9%	14.9%	.	.	.	.	.
CCN(CC)CCCNC(=O)CSc1c2c(nc3cc(Cl)ccc13)CCCC2	?	6.69µM*	?	37.2%	12.6µM*	-3.1%	-0.7%	2.9%	?	10.4µM*	PMP22 HiBiT cnf=66.2%
Cc1ccc(C)c(NC(=O)Cn2c(=O)n(Cc3ccc4c(c3)OCO4)c(=O)c3ccc(C(=O)NC4CCCCC4)cc32)c1	1.8%	4.01µM*	11.3%	-4.3%	-9.4%	5.5%	5.5%	4.7%	-9.6%	18.3µM*	PMP22 HiBiT cnf=1.0%
CCCNC(=O)c1ccc(-n2c(-c3ccccc3)cc3c2CCC(C)C3)cc1 (stereo not given)	?	?	25.3%	0.3%	44.3%	.	.	.	.	.
COc1cc(NS(=O)(=O)c2ccc3[nH]c4c(c3c2)CCCC4)cc(OC)c1OC	?	12.1µM*	-6.8%	-2.2%	?	-10.2%	?	-2.1%	-19.3%	?
O=C(Nc1cc(C(F)(F)F)ccc1Cl)c1cc(S(=O)(=O)NCc2ccccc2)ccc1F	-10.4%	7.8%	2.6%	-9.1%	8.2%	.	.	.	.	.
COc1ccc(C(=O)CC2(O)C(=O)N(Cc3ccccc3Cl)c3ccccc32)cc1 (stereo not given)	?	?	-23.9%	26.2%	8.7%	.	.	.	.	.
COc1cccc(CNC(=O)CC(c2ccc(F)cc2)N2Cc3ccccc3C2=O)c1 (stereo not given)	-1.5%	.	.	-0.7%	-8.8%	.	.	.	.	.
O=C1C2C3C=CC(C3)C2C(=O)N1c1nc2ccccc2s1 (stereo not given)	.	.	.	0.3%	26.1%	.	.	.	.	.
Cc1ccc(S(=O)(=O)N2CCN(Cc3noc(CCC(=O)N4CCCCC4)n3)CC2)c(C)c1	-10.8%	?	-22.4%	-4.4%	-8.7%	0.0%	3.2%	2.6%	-13.1%	-15.6%
CCCCS(=O)(=O)c1oc(-c2cccs2)nc1S(=O)(=O)c1ccc(F)cc1	2.07µM*	3.03µM*	2.82µM*	22.5%	55.2%	.	.	.	.	.
